BoNT F protease = BoNT/F light chain protease inhibitors, primary screen, biochemical, flow cytometry, MLPCN library; hit rate 0.22% among 360,000; inhibition, % at 10 µM; Botulinum neurotoxin type F light chain protease (Clostridium botulinum); Multiplex microsphere protease cleavage assay; in the data active = inhibition above about 35%, passing the limit was not always enough; inconclusive = no clear call, values can overlap the other calls; note: plate controls were buffer without enzyme for full effect and enzyme alone for no effect
MazF activator = activators of E. coli MazEF toxin-antitoxin RNase, primary screen, biochemical, fluorescence, uHTS; hit rate 0.32% among 350,000; Endoribonuclease toxin MazF (Escherichia coli (strain K12)), P0AE70; activation, % at 20 µM; AID 504720, 2011; FAM/BHQ RNA-DNA oligo cleavage fluorescence, 5 h; in the data active = activation above about 50%
BoNT-A LC inh2 = BoNT/A light chain protease inhibitors, primary screen, biochemical, flow cytometry, MLPCN library. multiplex microsphere protease substrate cleavage. hit rate 0.17% among 360,000. Botulinum neurotoxin type A light chain protease (Clostridium botulinum A str. ATCC 3502). inhibition, % at 10 µM; note: plate controls were buffer without enzyme for full effect and enzyme alone for no effect
Anthrax LF prot = Bacillus anthracis LF protease inhibitors, primary screen, biochemical, multiplex microsphere, MLPCN library; Lethal factor (Bacillus anthracis), P15917; multiplex microsphere protease cleavage assay; inhibition, % at 10 µM; hit rate 0.12% among 360,000; note: plate controls were buffer without enzyme for full effect and enzyme alone for no effect
VHR inh abs = VHR1 phosphatase inhibitors, primary screen, biochemical, absorbance, uHTS. hit rate 0.52% among 290,000. recombinant VHR phosphatase, pNPP absorbance. inhibition, % at 13.3 µM; in the data active = inhibition above about 50%
Autofluor counter = flagged as autofluorescent in microsphere protease counterscreen; compound autofluorescence counterscreen, microsphere flow cytometry; hits give high values; fluorescence intensity (concentration not given with the values); hit rate 3.1% among 360,000; in the data active = fluorescence intensity above about 16000; inconclusive = no clear call, values can overlap the other calls
Numbers without * were called inactive; ? = inconclusive; . = no result shown. In the library only some 4% were active in any assay of this set; here they are far more common. Cut-off read from the data, not from the text of the source, unless noted: active = inhibition above about 30%; inconclusive = no clear call, values can overlap the other calls; inactive = below that.

SMILES	BoNT F protease	MazF activator	BoNT-A LC inh2	Anthrax LF prot	VHR inh abs	Autofluor counter
O=C(Nc1ccccc1[N+](=O)[O-])c1nc[nH]c1C(=O)NCCO	10	1	0	2	34	4404
CCOC(=O)N1CCN(C(=O)CN(Cc2ccc(Cl)cc2)S(=O)(=O)c2ccccc2)CC1	-4	-4	-1	-2	13	24155*
Cn1c(-c2cc3c(C(F)(F)F)nn(C)c3s2)n[nH]c1=S	1	2	0	2	6	2870
Cn1c(NC(=O)c2ccccc2)c(-c2ccccn2)c(=O)c2ccccc21	1	-4	-1	3	14	20450*
COc1ccc(Nc2nc3ccccc3nc2-n2nc(C)cc2C)cc1	10	178*	6	4	28	4546
CCOc1ccccc1-n1c(SCC(N)=O)nnc1-c1ccccc1	-4	5	?	1	11	16659*
FC(F)Sc1nnc(-c2cccs2)n1-c1ccccc1	1	-2	1	2	1	19168*
CN1CCc2c(sc3c2C(=O)NC(c2ccccc2)N3)C1 (stereo not given)	-58	-70	11	-8	-8	6507
COc1ccc(-c2nc3cnccn3c2NCc2ccccc2)cc1SC1CCCCC1	-1	-14	0	0	.	5777
Cc1ccc2c(Cl)c(C(=O)NCc3cccnc3)sc2c1	0	-4	?	2	3	20230*
Cc1oc(C(=O)O)cc1COc1ccc2c3c(c(=O)oc2c1C)CCCC3	.	.	.	.	29	.
Cc1ccccc1C(=O)NNC(=O)C(=O)Nc1cccc(Cl)c1C	-3	-5	-1	-2	-7	20831*
Nc1c(C(=O)NCc2ccc(F)cc2)c2nc3ccccc3nc2n1CCCN1CCOCC1	-2	11	4	2	20	23744*
CCOc1cc(C(=O)OCC(=O)c2c[nH]c3ccccc23)ccc1OCC(=O)N1CCOCC1	?	10	0	0	25	4307
CCOC(=O)n1c(SCC(N)=O)nc2ccccc21	-17	7	-2	-2	12	3304
COc1ccc2c(=O)c3c(=O)n(Cc4ccco4)c(-c4cc(OC)c(OC)c(OC)c4)nc3oc2c1	2	3	1	-1	4	16166*
COc1ccc(CNc2oc(COc3ccc(Cl)cc3)nc2C#N)cc1	-10	-4	-4	-3	15	20982*
Fc1ccc(OCc2nc(-c3ccncc3)n[nH]2)cc1	-1	13	0	3	8	4027
CCOc1ccc(CCNC(=O)COC(=O)c2cccnc2OCC)cc1OCC	0	1	-1	-2	-17	16322*
O=C(Nc1ccccn1)N1CCOCC1	-5	5	-3	0	9	20658*
COc1ccccc1N(CC(=O)NC1CCCCC1)C(=O)c1csnn1	1	11	1	-3	26	4086
NC(=O)c1cc([N+](=O)[O-])ccc1NCc1cccnc1	1	4	0	-2	6	4466
O=C(NCCc1cn2cccnc2n1)C1CCC(=O)N(Cc2ccccc2F)C1 (stereo not given)	-3	5	0	4	.	3572
CC(=O)N1CCC2(CC1)C(C#N)=C(N)OC1=C2C(=O)CC(C)(C)C1	-4	-6	0	1	23	2957
CCCC(C(=O)NC(C)(C)CC)N(Cc1ccco1)C(=O)CNS(=O)(=O)c1ccccc1 (stereo not given)	-12	6	-5	2	58*	3055
SMILES	BoNT F protease	MazF activator	BoNT-A LC inh2	Anthrax LF prot	VHR inh abs	Autofluor counter
O=C(NC1(C(F)(F)F)Oc2ccccc2O1)N1CCC2(CC1)OCCO2	-2	0	-2	1	4	21302*
CCOC(=O)C1CCN(C(=O)c2cn(CCOC)c(=O)c3c2c2ccccc2n3C)CC1	-1	-3	0	-6	8	23452*
CCCOc1ccc(C(=O)CCC(=O)NNC(=O)c2cccs2)cc1	4	1	0	8	.	3736
Cc1cccc(NC(=O)CN2CCC(C(=O)c3ccc4c(c3)OCCO4)CC2)c1	-8	5	0	7	1	3710
Cc1cc2c(c(=O)n1CCN(C)C)C(c1ccc(Cl)cc1)C(C#N)=C(N)O2 (stereo not given)	-7	-8	?	-2	4	24829*
Cc1ccc(C(=O)N/N=C/c2c[nH]c3ccccc23)o1	1	-6	1	-1	15	5394
COc1ccc(NC(=O)CN2C(=O)C(C)Oc3ccccc32)cc1 (stereo not given)	1	12	-1	-2	25	23500*
O=C(NC1CCCCC1)c1cc([N+](=O)[O-])ccc1N1CCCC1	1	1	-2	-4	40	4612
CCCC(=O)Nc1cccc(NC(=O)c2ccc(C)c([N+](=O)[O-])c2)c1	0	2	?	-1	-1	23307*
Cc1ccc(NC(=O)c2cc(=O)c3ccccc3o2)c(C)c1	-5	2	0	-1	58*	2763
O=Cc1ccc(Sc2nnc(-c3ccccc3)o2)c([N+](=O)[O-])c1	4	2	?	-7	32	19318*
CCc1ccccc1NC(=O)C1CCCN(c2ncccn2)C1 (stereo not given)	-1	5	0	-2	50*	6226
CCCCc1n[nH]c2c1/C(=N/O)CC(c1ccccc1)C2 (stereo not given)	-5	6	0	-3	5	2404
CCN(c1ccccc1)S(=O)(=O)c1cc(OC)ccc1OC	1	1	1	-3	25	22526*
CC(=O)Oc1ccc2oc3c(c2c1)C(=O)CCC3	-4	7	-2	-1	24	23365*
CC(C)(C)NS(=O)(=O)c1cc(C(=O)O)ccc1Cl	-2	8	0	-1	26	2378
COc1ccc(C(=O)Nc2ccccc2C(=O)O)cc1Cl	4	5	1	5	-10	2422
O=C(Nc1ccc(F)c(Cl)c1)c1cc(C2CCCN(S(=O)(=O)c3ccccc3)C2)on1 (stereo not given)	0	.	0	-10	.	4105
Cc1cc(C)n2cc(CSc3nnnn3-c3ccc(Cl)cc3)nc2n1	-2	6	1	0	14	2340
CCN1CCN(c2ccc(NC(=O)c3ccc4c(c3)OCO4)cc2)CC1	-9	4	-1	-8	17	16331*
COc1ccc(-c2ccc3c(c2)CN(CC(C)C)Cc2cnnn2-3)cc1	-10	.	1	-7	.	4273
O=C(Cc1ccccn1)Nc1ccccc1	2	-7	1	2	10	22456*
CCOC(=O)C1CCN(C(=O)c2cccc(C(=O)N3CCC(C(=O)OCC)CC3)c2)CC1	-3	-15	?	2	1	21616*
O=C(COc1ccccc1)NNc1c2ccccc2nc2ccccc12	-12	-5	1	-4	5	2670

High-throughput results: PubChem, several laboratories
